A short description of test [1]: resazurin metabolic signal in HepG2 cells – cell-based, resazurin fluorescence, 24 h, PK04 Diversity Set, profiling panel (AID 1172). Also: test concentration not given here. The note with it: HepG2 viability, higher = more signal. (In general: Alamar Blue is a resazurin reagent that responds to reducing activity.)
Test [2] in a line: budding yeast growth changes without added modifier – OD600, strain BY4716, 24 h, basal condition, primary screen (AID 1173). The note with it: S. cerevisiae BY4716 growth, OD600, 24 h; higher = more signal, called active from +8 up or from −8 down.
Test [3] can be described thus: viability profiling in MM1S myeloma cells – cell-based, resazurin fluorescence, basal, 24 h, PK04 Diversity Set, profiling panel (AID 1174).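 Also: MM1S multiple myeloma cell line; test concentration not given here.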 The note with it: higher = more signal, called active from +8 up or from −8 down.
Test [4] concerns the target Dihydroorotate dehydrogenase (quinone), mitochondrial (Plasmodium falciparum (isolate 3D7)) (UniProt Q08210). In words: inhibition of P. falciparum DHODH – biochemical, C-terminal His tag, absorbance 600 nm, primary screen (AID 1175).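 Also: recombinant parasite enzyme with a five histidine tag at its C terminus; test concentration not given here.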 The note with it: PfDHODH enzyme, DCIP absorbance 600 nm; higher = more signal, called active from +8 up or from −8 down.
A short description of test [5]: inhibition of PAO1 biofilm formation – strain PAO1, LB-PBS medium, absorbance 600 nm, primary screen (AID 1176). Also: test concentration not given here. The note with it: P. aeruginosa PAO1 growth/biofilm, A600, 12 h; higher = more signal.
Test [6] can be described thus: growth modulation of vineyard yeast isolate – strain RM11-1a, OD600, basal, 24 h, primary screen (AID 1177).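 Also: cultures grown under basal conditions with no added stressor; test concentration not given here.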 The note with it: S. cerevisiae RM11-1a growth, OD600, 24 h; higher = more signal, called active from +8 up or from −8 down.
Test [7] is described as follows: growth of efflux-deficient E. coli DRC39 – strain DRC39, OD650, 24 h, E. coli filamentation inducers, primary screen (AID 1178).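 Also: growth measured as culture turbidity by optical density at 650 nm; test concentration not given here.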 The note with it: E. coli DRC39 acrAB, higher = more signal, called active from +8 up or from −8 down.
Test [8] is described as follows: growth of efflux-deficient E. coli DRC39 – strain DRC39, OD650, 48 h, E. coli filamentation inducers, primary screen (AID 1179).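 Also: screen aims at cell division blockers that make cells filament.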 The note with it: E. coli DRC39 delta-acrAB growth, higher = more signal, called active from +8 up or from −8 down.
The nature of test [9]: viability profiling in RPMI8226 myeloma cells – cell-based, resazurin fluorescence, basal, 24 h, PK04 Diversity Set, profiling panel (AID 1180).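 Also: RPMI8826 multiple myeloma cell line at 5000 cells per well; test concentration not given here.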 The note with it: higher = more signal.
The target in test [10] is E3 ubiquitin-protein ligase XIAP (Homo sapiens) (UniProt P98170). The experiment in a line: small molecules binding XIAP protein – biophysical, small-molecule microarray, fluorescence 635 nm, primary screen (AID 1181).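 Also: score merges 667 nm emission and signal to noise over triplicate slides.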 The note with it: higher = more signal.
Sequence of E3 ubiquitin-protein ligase XIAP (Homo sapiens) (P98170 whole entry, looked up): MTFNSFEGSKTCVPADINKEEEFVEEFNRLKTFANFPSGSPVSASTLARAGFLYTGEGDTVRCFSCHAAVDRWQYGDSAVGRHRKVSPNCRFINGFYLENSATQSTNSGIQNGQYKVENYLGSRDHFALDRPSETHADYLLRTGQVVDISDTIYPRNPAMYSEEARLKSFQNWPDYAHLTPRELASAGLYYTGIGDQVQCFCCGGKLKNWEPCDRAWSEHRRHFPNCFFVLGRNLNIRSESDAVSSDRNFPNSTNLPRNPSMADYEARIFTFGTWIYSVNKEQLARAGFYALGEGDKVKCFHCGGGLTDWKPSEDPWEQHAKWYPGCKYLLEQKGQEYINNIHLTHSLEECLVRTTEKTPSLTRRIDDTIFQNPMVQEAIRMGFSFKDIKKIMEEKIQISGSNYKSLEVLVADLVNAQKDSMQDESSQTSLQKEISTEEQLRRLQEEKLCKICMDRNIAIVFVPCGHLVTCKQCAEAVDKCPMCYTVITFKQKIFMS

Calls of active or inactive are those of the source. Unless noted, no rule for the calls is given here.

Sequence of Dihydroorotate dehydrogenase (quinone), mitochondrial (Plasmodium falciparum (isolate 3D7)) (Q08210 whole entry, looked up): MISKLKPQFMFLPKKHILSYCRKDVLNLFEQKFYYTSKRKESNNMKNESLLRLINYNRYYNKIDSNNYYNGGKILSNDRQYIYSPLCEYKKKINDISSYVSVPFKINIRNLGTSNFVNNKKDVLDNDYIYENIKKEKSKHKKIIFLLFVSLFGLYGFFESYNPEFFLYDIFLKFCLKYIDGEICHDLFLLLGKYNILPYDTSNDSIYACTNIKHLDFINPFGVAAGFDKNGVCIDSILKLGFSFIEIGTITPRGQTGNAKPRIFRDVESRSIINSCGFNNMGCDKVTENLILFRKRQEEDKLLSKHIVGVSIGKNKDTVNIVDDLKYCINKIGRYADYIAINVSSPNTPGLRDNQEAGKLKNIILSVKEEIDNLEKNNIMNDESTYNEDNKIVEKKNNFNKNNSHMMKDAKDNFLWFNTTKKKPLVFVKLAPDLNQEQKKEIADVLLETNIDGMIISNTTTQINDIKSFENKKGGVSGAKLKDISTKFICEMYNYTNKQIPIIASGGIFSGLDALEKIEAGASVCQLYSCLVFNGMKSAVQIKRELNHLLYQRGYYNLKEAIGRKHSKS

Take `Cc1ccc(S[C@]2(C(=O)NCC(C)C)CC(=O)N(Cc3ccccc3Cl)[C@@H]2c2ccc(CO)cc2I)cc1`: the z-score in [1] is 0.0825; in test [2], -1.61 (inactive); in test [3], -1.68 (inactive); in [5], 0.82 (inactive); in test [6] it was -1.33 (inactive); in test [7], -0.0158 (inactive). The z-score in test [8] is 0.0686 (inactive); in test [9], -2.44. The composite z-score is -0.0436 (inactive) in [4] and -0.152 in [10].

As to `CC(C)C(CO)N1C(=O)[C@]2(C)C3C(=O)OCCC/C=C\[C@H]3OC23C=CCN(c2ccc(Cl)cc2)C(=O)[C@@H]13` (stereo not given in full), the z-score is -0.575 in [1]; 0.0095 (inactive) in test [2]; -0.581 (inactive) in test [3]; -0.36 (inactive) in test [5]; -0.3 (inactive) in test [6]; -0.391 (inactive) in test [7]. The figures for the z-score in test [8] and in test [9] were -0.261 (inactive) and -0.713, respectively. The composite z-score in [4] was -1.04 (inactive); in [10] it was 0.117.

As for `[N-]=[N+]=NCc1ccccc1C[C@@]1(C(=O)N2CCCCC2)N=C(c2ccc(OCCCO)cc2)O[C@@H]1c1ccccc1N=[N+]=[N-]`, the z-score in [1] was 0.226; in test [2] it was 0.146 (inactive); in test [3], -0.964 (inactive); in test [5], 0.509 (inactive); in test [6] it was 1.41 (inactive); in test [7], 0.878 (inactive). Further, the z-score is -0.0021 (inactive) in [8] and -0.892 in test [9]. Besides, the composite z-score is 0.42 (inactive) in test [4] and 0.0694 in [10].

Consider `[N-]=[N+]=Nc1ccccc1C[C@]1(C(=O)NCc2ccccc2)N=C(c2ccc(OCCCO)cc2)O[C@H]1c1ccccc1`, for which the z-score in [1] is -0.328; in [2], 1.41 (inactive); in test [3], -1.73 (inactive); in test [5] it was 0.811 (inactive); in [6], 3.08 (inactive); in [7], 0.515 (inactive). Moreover, the z-score in test [8] was -0.0745 (inactive); in test [9] it was -1.84. Besides, the composite z-score in test [4] is 1.18 (inactive); in test [10] it was 0.0378.

With `C=C(C(=O)CC[C@H](OC(=O)c1cccnc1)c1cccc(OCCO)c1)C(C)C`, the z-score in [1] is 0.0418; in [2] it was 1.06 (inactive); in test [3], -1.16 (inactive); in test [5], -0.116 (inactive); in test [6] it was 2.01 (inactive); in test [7], 0.675 (inactive). For the same compound, the figures for the z-score in test [8] and in test [9] were 0.297 (inactive) and -1.36, respectively. In addition, the composite z-score was 0.612 (inactive) in test [4] and -0.0117 in test [10].

Regarding `O=C1O[C@@H](c2ccccc2)[C@@H](c2ccccc2)N2[C@@H](c3ccccc3OCCO)[C@]3(C(=O)Nc4ccc(C#CCCO)cc43)[C@@H](C(=O)N3CCN(c4ncccn4)CC3)[C@H]12`, the z-score in test [1] is 0.261; in test [2] it was 1.73 (inactive); in test [3], -0.901 (inactive); in [5], 0.393 (inactive); in test [6] it was 2.47 (inactive); in [7], 0.245 (inactive). In addition, the z-score in test [8] is -0.289 (inactive); in test [9] it was -1.7. Moreover, the figures for the composite z-score in [4] and in test [10] were 0.286 (inactive) and -0.0622, respectively.

For `COC(=O)C1(Cc2ccccc2)C=C2C(=C(c3ccccc3)C(=O)C2C)CN1` (stereo not given), the z-score in test [1] is -1.33; in [2], 0.369 (inactive); in test [3] it was -2.99 (inactive); in test [5], 1.04 (inactive); in test [6], 0.109 (inactive); in [7], -1.25 (inactive). Besides, the z-score in [8] is -0.628 (inactive); in test [9], -1.78. The figures for the composite z-score in test [4] and in [10] were -1.03 (inactive) and -0.217, respectively.

For the compound `COc1ccc([Si](C)(C)[C@H]2[C@H](CC(=O)N3Cc4ccccc4C[C@H]3CO)O[C@@]3(C(=O)N(Cc4cccc(N5CCCCC5=O)c4)c4ccccc43)[C@@H]2C)cc1`, the z-score is -0.376 in test [1]; -0.704 (inactive) in test [2]; -2.39 (inactive) in test [3]; 1.42 (inactive) in test [5]; 0.662 (inactive) in test [6]; -0.235 (inactive) in test [7]. The z-score in test [8] is -0.435 (inactive); in test [9] it was -1.74. In addition, the composite z-score in test [4] was -0.614 (inactive); in test [10], 0.208.

As to `O=C1O[C@@H](c2ccccc2)[C@@H](c2ccccc2)N2[C@@H](c3ccccc3OCCO)[C@]3(C(=O)Nc4ccc(C#CCCO)cc43)[C@@H](C(=O)Nc3nc4ccccc4s3)[C@H]12`, the z-score in test [1] is -0.0116; in test [2] it was 0.282 (inactive); in test [3], -0.095 (inactive); in test [5] it was 0.986 (inactive); in test [6] it was 2.39 (inactive); in test [7], -0.233 (inactive). The z-score was 0.695 (inactive) in test [8] and -0.226 in test [9]. For the same compound, the composite z-score is -0.176 (inactive) in [4] and -0.145 in test [10].

In the case of `O=C(CCCCCCC(=O)Nc1ccccc1)N/N=C/c1ccccc1`, the z-score in [1] was 0.327; in test [2] it was 0.141 (inactive); in test [3] it was 0.532 (inactive); in test [5] it was 0.437 (inactive); in test [6] it was 0.678 (inactive); in test [7] it was 0.83 (inactive). Besides, the z-score in test [8] is 0.159 (inactive); in [9], 0.718. Moreover, the composite z-score in [4] is -0.543 (inactive); in test [10], 0.248.

Regarding `COc1cc2c(cc1O)C(C)N(Cc1cc3c(cc1Br)OCO3)CC2` (stereo not given), the z-score in test [1] was -0.587; in test [2], -0.272 (inactive); in [3], 0.297 (inactive); in test [5] it was -0.351 (inactive); in test [6] it was 0.526 (inactive); in [7] it was 0.553 (inactive). Moreover, the z-score is 0.0553 (inactive) in test [8] and 0.538 in test [9]. Further, the composite z-score in [4] was -9.46 (active); in test [10] it was -0.157.

Take `O=C(N1CCCCC1)[C@@]1(Cc2ccccc2)COC(c2ccc(OCCCO)cc2)=N1`: the z-score is 0.271 in [1]; -5.06 (inactive) in test [2]; -0.949 (inactive) in test [3]; 0.258 (inactive) in test [5]; 2.13 (inactive) in test [6]; 0.401 (inactive) in test [7]. The figures for the z-score in test [8] and in test [9] were 0.0519 (inactive) and 0.482, respectively. Moreover, the composite z-score is -0.447 (inactive) in test [4] and 0.284 in [10].

Take `CN1C(=O)C2C(C1=O)C1C=C(c3ccc(CO)cc3)C2C(c2cccs2)N1Cc1cccc(OC(F)(F)F)c1` (stereo not given): the z-score in test [1] is -0.153; in test [2], -2.49 (inactive); in test [3] it was -2.06 (inactive); in test [5], -0.387 (inactive); in [6], 0.476 (inactive); in test [7], -0.383 (inactive). For the same compound, the z-score in test [8] is -0.319 (inactive); in test [9] it was -1.08. Further, the composite z-score was -1.6 (inactive) in [4] and 0.214 in test [10].

Values taken from PubChem BioAssay.
